# Laboratory results as given in the supplement of paper PMC3334620.
# In all, about 33,000 sequences were measured (“E-score (-0.5 to 0.5)”: median about -0.017, highest 2% from about 0.3 on). The sample holds the highest values, similar sequences and a random draw of the others, so the mix is not that of the screen.
# Molecular target: T1, Sut1 (UniProt P53032)
# T1 sequence: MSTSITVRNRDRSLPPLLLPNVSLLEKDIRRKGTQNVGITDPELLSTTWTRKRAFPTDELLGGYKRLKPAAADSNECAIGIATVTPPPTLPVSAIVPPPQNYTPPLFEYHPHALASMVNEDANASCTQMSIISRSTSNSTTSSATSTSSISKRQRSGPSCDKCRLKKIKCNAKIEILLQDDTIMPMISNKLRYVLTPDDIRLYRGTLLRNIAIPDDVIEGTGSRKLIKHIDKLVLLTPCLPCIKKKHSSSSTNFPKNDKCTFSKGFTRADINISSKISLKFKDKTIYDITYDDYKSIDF
# Assay: PBM E-score (8-mer binding enrichment) (E-score (-0.5 to 0.5)); higher = stronger / more preferred TF binding
# Conditions: protein concentration: 200 nM; construct: GST-full length
# Procedure: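 Universal 'all 10-mer' protein binding microarrays (Agilent AMADID 015681) probed with GST-tagged S. cerevisiae TFs (full-length or DBD) made by in vitro transcription/translation (PURExpress), about 100-200 nM. Bound TF was detected with fluorescent anti-GST. Each ungapped 8-mer (which stands for itself and its reverse complement) is scored by the PBM enrichment score (E-score), a modified Wilcoxon-Mann-Whitney statistic from -0.5 to +0.5, computed with the Universal PBM Analysis Suite. Scale: above 0.35 generally sequence-specific binding.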
row,Sequence,PBM E-score
1,ACGCTATA,-0.103
2,AAAACGCA,-0.0411
3,GATGGTGA,-0.174
4,CATCTGAA,0.0794
5,ATCAAACG,0.132
6,GATATTAA,0.285
7,CATCGGGG,-0.00411
8,GAATTATC,0.0676
9,ATTTCGGA,0.396
10,ACCCATGA,-0.124
11,CTATATAA,0.158
12,ATTTAACG,0.298
13,GAAGTTTA,0.319
14,GACCCGGA,0.204
15,GGAAAGAC,-0.0333
16,AACTTAAG,0.132
17,AATAATAA,0.304
18,TATATTAA,0.315
19,ACTGTCAA,-0.099
20,GATAAATA,0.325
21,GAAATTGC,-0.0449
22,ATGTCCGC,0.282
23,AAGCTCCT,-0.112
24,TTAATAAA,0.341
25,CGAGTTAC,0.0146

row,Sequence,PBM E-score
1,CAGTCCAG,-0.325
2,AATCTCCT,0.147
3,AATAATAC,0.202
4,AGTAGACC,-0.172
5,AATCCGCG,-0.103
6,ACCATCGA,-0.151
7,ATAAAATA,0.323
8,CCCCGAAC,0.0945
9,ACGGATAA,0.103
10,TAAACGAA,0.263
11,CGCTCCGC,0.0358
12,TCTTAGAA,0.283
13,GCTATAAA,0.194
14,CTCGGTGC,-0.02
15,CTCCGCAA,0.271
16,AAGCCGGA,0.331
17,CTTCTGGA,-0.0307
18,GGCACTCA,-0.374
19,CTTAGCCC,-0.129
20,GGCTTTCA,0.0417
21,ATGCCGGC,-0.0395
22,CATTTGCA,0.0495
23,GAAGATTC,0.171
24,ACCAACGC,0.014
25,ATATTATG,0.362

row,Sequence,PBM E-score
1,AATTAAAG,0.198
2,ATTCCAAG,0.0681
3,CCCCGGGA,-0.0206
4,TGCGCAAA,0.0678
5,ACGGAGCA,0.207
6,AGGTCCAG,-0.0827
7,AGAGGGGG,-0.322
8,CGGTCTAG,-0.0195
9,CGTGGGTC,-0.162
10,CGAGGAAG,0.0543
11,AAGCCATC,0.0153
12,AGAGTATA,0.00921
13,GTACCGGA,0.342
14,TATCCGAA,0.304
15,CGTAATGC,0.0921
16,ATACGCTG,0.025
17,ATTCCGCC,0.214
18,AAATGTAA,0.206
19,AGGTCGGA,0.316
20,TAATTTCA,0.346
21,ACTCCGCG,0.476
22,GACTCGGC,-0.033
23,ATCCGGCG,-0.00912
24,TATTCCCA,0.139
25,ATCCCAAT,0.0805

row,Sequence,PBM E-score
1,AGAGTTAC,-0.117
2,CCCCGGCC,-0.173
3,ACACTTAC,0.0992
4,GTTTAAAC,0.31
5,ACAGAACG,-0.0202
6,AGAGCGGG,-0.0998
7,AGACTCCT,-0.142
8,ACACGGAG,0.409
9,AAATTTAG,0.254
10,CGCCGGTC,-0.0721
11,CATCGGAG,0.435
12,ACTAATCA,0.139
13,CTCAGTTC,-0.0325
14,CTAACTGA,0.0767
15,ATGAGTCG,-0.157
16,TCACCCCA,-0.0213
17,AAACGGAG,0.37
18,ACATCGGC,-0.0386
19,GGAGGTGA,0.0437
20,ACCGGACC,0.364
21,GTTCCGAA,0.267
22,AATAAATA,0.374
23,ACCGGAGC,0.353
24,AACTAACA,0.0858
25,AACCCGGA,0.333

row,Sequence,PBM E-score
1,TCGGAGCA,0.3
2,ATCGGACA,0.257
3,CGCCGGCC,-0.0583
4,CGGAGCCA,0.294
5,CCTACTAC,-0.0856
6,AACTTGCG,-0.0193
7,TGTCCTAA,-0.0608
8,ATCAATTA,0.31
9,GTATAAAC,0.227
10,AAGAGACC,-0.0189
11,GGGACTAA,-0.0778
12,ATTCTACC,0.0903
13,TACCACCA,0.0245
14,CTACCAAC,0.0725
15,AAATATAC,0.217
16,CCCGGATC,0.213
17,AACGGAGT,0.478
18,TGTCCAAA,0.124
19,ATAAATAC,0.275
20,AACTCGGA,0.341
21,CCCGGACC,0.339
22,CGCTCGGA,0.29
23,CCACGGAA,0.178
24,CACTTTGC,0.0519
25,ATAAAATC,0.162

row,Sequence,PBM E-score
1,AAGTGATT,0.237
2,ACAGATAT,0.0244
3,CATCTCCG,0.478
4,ATTGAATA,0.315
5,CCGGAACG,0.202
6,CACATCGA,-0.0466
7,AAGTTCTA,0.0927
8,TCATCGGA,0.395
9,GCGCCCGA,-0.17
10,AAGAAAAT,0.257
11,TCTCCGCA,0.225
12,CCGGAGGC,0.156
13,GCCGGACA,0.273
14,GGACATCC,0.0309
15,AGTTTTTA,0.175
16,CTAGGTGA,-0.168
17,CAGTATTA,0.0764
18,CGCAGCTA,-0.0718
19,AGTCCGAG,0.489
20,GTTCGGTA,0.141
21,CTCCGTCA,0.369
22,GAAACTAC,0.145
23,GGAGTTAA,0.337
24,TAACTCCA,0.143
25,ATAATTAT,0.39

row,Sequence,PBM E-score
1,ATAATTAA,0.314
2,CTCCGTAC,0.331
3,ACGCATCA,-0.0138
4,CTTACTCA,-0.0535
5,ACGCCTCG,-0.115
6,AGAAAGCT,0.126
7,ATTTCCGC,0.156
8,ATATAAAC,0.227
9,GACCCCGA,0.0897
10,TGGGAGAA,-0.07
11,AATTGCGT,0.134
12,GAGCCACC,-0.264
13,GGTCCCGA,0.093
14,GCATTAAA,0.0763
15,ATCCGTGC,0.0778
16,CTAATATA,0.225
17,AGTTTATC,0.17
18,ACAACTCT,0.0085
19,GTCCGGTA,0.373
20,CATCGGCG,-0.137
21,ACCAACAG,-0.297
22,CCCGTTAG,-0.0959
23,GAGGAGTA,-0.0389
24,GACCGGGA,-0.0471
